These results are taken from PubChem BioAssay (NCI).

The panel holds about 83,000 compounds, 20% with a hit somewhere; the sample as a whole holds those more often.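 Cells were grown in 96-well plates and exposed to the test compound at a single concentration for 48 hours; results are reported as percent growth, with values below 10 considered active.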 Values without a mark were called inactive. Calls of active or inactive are those of the source.

Test systems include NCI-H23 lung; NCI-H226 lung; NCI-H322M lung; HOP-62 NSCLC; NCI-H460 lung; HOP-92 NSCLC; NCI-H522 lung; A549/ATCC NSCLC; 786-0 renal; COLO 205 colon.
Holding throughout (assay): NCI-60 one-dose screen, 48 h (100 = growth as untreated, 0 = no growth, -100 = all killed)
Details in all cases: 10 µM unless noted

For the compound `CO[C@@]12[C@@H]3NC3CN1C1=C(C(=O)C(N)=C(C)C1=O)[C@@H]2COC(N)=O` (stereo partly specified), the growth is -3.61% (active) with NCI-H23 lung; -5.36% (active) in the assay on NCI-H226 lung; 14.4% with NCI-H322M lung; 19.2% in the assay on HOP-62 NSCLC; -18.9% (active) with NCI-H460 lung; 12.8% in the assay on HOP-92 NSCLC. Further, the growth was -9.07% (active) in the assay with NCI-H522 lung, -61% (active) with A549/ATCC NSCLC and -3.82% (active) with 786-0 renal.
Take `O=C1/C(=C\c2cccn2Cc2ccc(F)cc2)c2ccccc2N1c1c(Cl)cccc1Cl`: the growth in the assay with NCI-H23 lung is 81.1%; in the assay on NCI-H226 lung it was 64%; in the assay on NCI-H322M lung, 69.4%; in the assay with HOP-62 NSCLC, 92.1%; in the assay on NCI-H460 lung it was 87.7%; in the assay with HOP-92 NSCLC it was 66%. For the same compound, the values for the growth with NCI-H522 lung, with A549/ATCC NSCLC and with 786-0 renal were 77%, 69.4% and 76.6%, respectively.
With `Cc1ccc(C2CC(c3cccs3)=NN2c2ccc(S(N)(=O)=O)cc2)s1` (stereo unspecified), the growth with NCI-H23 lung was 107%; with NCI-H226 lung, 89.8%; with NCI-H322M lung it was 98%; in the assay on HOP-62 NSCLC it was 95.6%; with NCI-H460 lung, 88.8%; in the assay with HOP-92 NSCLC, 75.2%. Also, the growth is 63.2% in the assay on NCI-H522 lung, 71.2% in the assay on A549/ATCC NSCLC and 98.5% in the assay with 786-0 renal.
Consider `COc1ccc(-c2nnc(SCC(=O)Nc3ccc(C(=O)/C=C/c4ccc(Cl)cc4)cc3)n2-c2ccccc2)cc1`, for which the growth in the assay with NCI-H23 lung was 91.1%; in the assay on NCI-H226 lung it was 103%; in the assay with NCI-H322M lung it was 118%; with HOP-62 NSCLC, 100%; in the assay on NCI-H460 lung, 106%; in the assay on HOP-92 NSCLC it was 105%. Further, the values for the growth in the assay on NCI-H522 lung, with A549/ATCC NSCLC and in the assay with 786-0 renal were 84%, 88.5% and 97.4%, respectively.
Take `COc1ccccc1/C=N\NC(=S)Nc1ccc(F)cc1`: the growth is 72.5% in the assay with NCI-H23 lung; 90.9% in the assay with NCI-H226 lung; 96% with NCI-H322M lung; 79.8% in the assay on HOP-62 NSCLC; 80.5% in the assay on NCI-H460 lung; 71% in the assay on HOP-92 NSCLC. The figures for the growth in the assay on NCI-H522 lung, in the assay with A549/ATCC NSCLC and with 786-0 renal were 38.1%, 68% and 93.6%, respectively.
Take `Cc1cc(C)c2c(n1)sc1c(Nc3ccc(O)cc3)ncnc12`: the growth in the assay with NCI-H23 lung was 9.96% (active); in the assay with NCI-H226 lung, 32.4%; in the assay on NCI-H322M lung it was 46.2%; in the assay on HOP-62 NSCLC, 18.5%; in the assay with NCI-H460 lung, 10.1%; with HOP-92 NSCLC, 35.5%. The figures for the growth with NCI-H522 lung, with A549/ATCC NSCLC and with 786-0 renal were 32.4%, 26.7% and 12.6%, respectively.
Regarding `COc1cc2nccc(Oc3ccc(NC(=O)C4(C(=O)Nc5c(F)cc(F)cc5F)CC4)cc3)c2cc1Oc1ccc(N)cn1`, the growth with NCI-H23 lung is 53.6%; with NCI-H226 lung it was 37.7%; in the assay on NCI-H322M lung it was 74.8%; with HOP-62 NSCLC, 67.7%; in the assay with NCI-H460 lung, 65.4%; with HOP-92 NSCLC, 2.04% (active). In addition, the results for the growth with NCI-H522 lung, in the assay on A549/ATCC NSCLC and in the assay on 786-0 renal were 55%, 48% and 96.5%, respectively.
For the compound `OC(c1cc(-c2ccc(C(F)(F)F)cc2)nc(-c2ccc(C(F)(F)F)cc2)c1)C1CCCCN1` (stereo unspecified), the growth in the assay with NCI-H23 lung was -60.2% (active); with NCI-H226 lung it was -71.2% (active); in the assay on NCI-H322M lung it was -79.5% (active); with HOP-62 NSCLC it was -86.9% (active); with NCI-H460 lung, -67.7% (active); in the assay on HOP-92 NSCLC, -81.9% (active). Besides, the results for the growth in the assay with NCI-H522 lung, with A549/ATCC NSCLC and in the assay on 786-0 renal were -78.7% (active), -84.4% (active) and -75.4% (active), respectively.
With `COc1ccc(C2CC(c3ccc(Nc4ccnc5cc(Cl)ccc45)cc3)=NN2c2ccccc2)cc1` (stereo unspecified), the growth is 97.7% with NCI-H23 lung; 102% with NCI-H226 lung; 100% in the assay on NCI-H322M lung; 106% in the assay on HOP-62 NSCLC; 85.6% in the assay on NCI-H460 lung; 68.5% in the assay with HOP-92 NSCLC. In addition, the values for the growth with NCI-H522 lung, in the assay with A549/ATCC NSCLC and in the assay with 786-0 renal were 90.6%, 85.8% and 100%, respectively.
On to `O=c1[nH]c2ccccc2n2cc3cccnc3c12`, for which the growth in the assay with NCI-H23 lung is 77.5%; in the assay with NCI-H226 lung, 64.2%; in the assay on NCI-H322M lung, 116%; in the assay on HOP-62 NSCLC, 68.7%; with NCI-H460 lung it was 37.3%; with HOP-92 NSCLC it was 83.6%. The growth in the assay on NCI-H522 lung was 57.6%; with A549/ATCC NSCLC, 83.5%; in the assay on 786-0 renal, 71.1%; in the assay on COLO 205 colon, 70%.
As for `O=C(Cn1nncc1CN1C(=O)CSC1=O)Nc1ccc(F)cc1`, the growth with NCI-H23 lung is 97.3%; with NCI-H226 lung, 95.7%; in the assay with NCI-H322M lung it was 102%; with HOP-62 NSCLC, 97.2%; in the assay with NCI-H460 lung, 103%; with HOP-92 NSCLC, 104%. Besides, the growth was 93.5% in the assay on NCI-H522 lung, 102% with A549/ATCC NSCLC, 102% with 786-0 renal and 107% in the assay with COLO 205 colon.
As for `COc1ccc(C(=O)/C=C/c2cn(-c3ccccc3)nc2-c2cccc(Nc3ccnc4cc(Cl)ccc34)c2)cc1`, the growth in the assay with NCI-H23 lung was 101%; in the assay with NCI-H226 lung, 95.4%; with NCI-H322M lung it was 101%; in the assay with HOP-62 NSCLC it was 103%; in the assay with NCI-H460 lung, 96.6%; in the assay on HOP-92 NSCLC, 64.9%. Further, the growth is 96.7% in the assay on NCI-H522 lung, 95.3% in the assay with A549/ATCC NSCLC, 99.5% with 786-0 renal and 102% in the assay with COLO 205 colon.
For `O=C(N=Nc1c(Cl)c(O)c2ccccc2c1O)C(=O)Nc1cccc(C(F)(F)F)c1`, the growth is 71.5% in the assay with NCI-H23 lung; 88.5% with NCI-H226 lung; 63.4% with NCI-H322M lung; 47.9% in the assay on HOP-62 NSCLC; 79.8% in the assay with NCI-H460 lung; 79.2% with HOP-92 NSCLC. Moreover, the growth was 8.55% (active) in the assay on NCI-H522 lung, 87.1% in the assay with A549/ATCC NSCLC, 90.3% in the assay on 786-0 renal and 47.3% in the assay with COLO 205 colon.
Turning to `CC(=O)N[C@@H](CCC(N)=O)C(=O)O`, the growth is 92.6% with NCI-H23 lung; 87.9% with NCI-H226 lung; 111% in the assay with NCI-H322M lung; 102% with HOP-62 NSCLC; 105% in the assay on NCI-H460 lung; 61.3% with HOP-92 NSCLC. In addition, the growth is 103% with NCI-H522 lung, 88.2% with A549/ATCC NSCLC, 82.6% with 786-0 renal and 124% in the assay with COLO 205 colon.
